Measurements reported in the supplement of paper PMC9694430.

Experiments:
Assay in all cases: thermal shift delta Tm vs DMSO control; higher = stronger stabilization (binding)
Details in all cases: 12.5 µM; protein concentration 2 µM
LOC_OS04G57630-cb004 = tested on: LOC_OS04G57630-cb004
Procedure, shortened: (§1)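 Compounds dissolved in DMSO were added to purified rice kinase domain constructs, which had been expressed in E. coli, for differential scanning fluorimetry. Each well held 19.5 μl of 2 μM kinase in 100 mM potassium phosphate pH 7.5, 150 mM NaCl, 10% glycerol and 5 × SYPRO Orange. Fluorescence was followed from 25°C to 95°C at a rate of 0.05°C/s. Shifts in Boltzmann-fitted melting temperature are triplicate means relative to DMSO-only protein.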

LOC_OS05G07850-cb002 = tested on: LOC_OS05G07850-cb002
Procedure, shortened: as §1

LOC_OS05G16824-cb004 = tested on: LOC_OS05G16824-cb004
Procedure, shortened: as §1

LOC_OS05G28520-cb001 = tested on: LOC_OS05G28520-cb001
Procedure, shortened: as §1

LOC_OS05G30820-cb001 = tested on: LOC_OS05G30820-cb001
Procedure, shortened: as §1

LOC_OS05G43570-cb004 = tested on: LOC_OS05G43570-cb004
Procedure, shortened: as §1

LOC_OS06G16330-cb003 = tested on: LOC_OS06G16330-cb003
Procedure, shortened: as §1

LOC_OS06G22820-cb001 = tested on: T1, LOC_OS06G22820-cb001
T1 sequence (whole entry): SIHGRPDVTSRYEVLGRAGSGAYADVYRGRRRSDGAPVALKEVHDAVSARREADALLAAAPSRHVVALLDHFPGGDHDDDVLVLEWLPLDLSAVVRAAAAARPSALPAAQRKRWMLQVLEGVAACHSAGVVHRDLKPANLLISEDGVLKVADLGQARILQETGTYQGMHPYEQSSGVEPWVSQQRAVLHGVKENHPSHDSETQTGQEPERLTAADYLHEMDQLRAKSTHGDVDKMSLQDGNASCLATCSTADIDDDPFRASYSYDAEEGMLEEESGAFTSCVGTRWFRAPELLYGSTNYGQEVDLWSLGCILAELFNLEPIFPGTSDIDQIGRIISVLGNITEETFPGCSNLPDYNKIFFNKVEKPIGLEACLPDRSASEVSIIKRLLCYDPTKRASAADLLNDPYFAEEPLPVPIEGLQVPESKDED
Procedure, shortened: as §1

LOC_OS07G06570-cb004 = tested on: LOC_OS07G06570-cb004
Procedure, shortened: as §1

LOC_OS07G07230-cb001 = tested on: LOC_OS07G07230-cb001
Procedure, shortened: as §1

Chain of LOC_OS06G16330-cb003 (as listed by the source): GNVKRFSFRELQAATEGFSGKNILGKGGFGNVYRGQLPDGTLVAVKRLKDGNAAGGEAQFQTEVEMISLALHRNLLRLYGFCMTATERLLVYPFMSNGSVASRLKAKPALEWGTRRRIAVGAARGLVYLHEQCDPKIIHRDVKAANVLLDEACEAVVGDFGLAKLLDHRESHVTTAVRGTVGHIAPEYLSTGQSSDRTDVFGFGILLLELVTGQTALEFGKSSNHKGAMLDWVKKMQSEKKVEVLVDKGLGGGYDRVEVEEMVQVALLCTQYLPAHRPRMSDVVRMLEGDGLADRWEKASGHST

| Compound | thermal shift delta Tm (LOC_OS04G57630-cb004) | thermal shift delta Tm (LOC_OS05G07850-cb002) | thermal shift delta Tm (LOC_OS05G16824-cb004) | thermal shift delta Tm (LOC_OS05G28520-cb001) | thermal shift delta Tm (LOC_OS05G30820-cb001) | thermal shift delta Tm (LOC_OS05G43570-cb004) | thermal shift delta Tm (LOC_OS06G16330-cb003) | thermal shift delta Tm (LOC_OS06G22820-cb001) | thermal shift delta Tm (LOC_OS07G06570-cb004) | thermal shift delta Tm (LOC_OS07G07230-cb001) |
| --- | --- | --- | --- | --- | --- | --- | --- | --- | --- | --- |
| C[S+]([O-])c1ccc(-c2nc(-c3ccc(F)cc3)c(-c3ccncc3)[nH]2)cc1 (stereo not given) | 0.89 °C | 1.83 °C | -0.97 °C | 1.26 °C | 0.6 °C | 1.12 °C | 0.69 °C | 0.87 °C | 1.21 °C | 0.43 °C |
| CS(=O)(=O)N1CCc2c(-c3cnc(N)nc3)nc(N3CCOCC3)nc21 | 0.4 °C | 2.27 °C | 0.4 °C | 0.43 °C | 0.79 °C | 0.7 °C | 0.69 °C | 0.66 °C | 0.72 °C | -0.05 °C |
| FC(F)(F)c1ccc(CNc2ccc(Cc3c[nH]c4ncc(Cl)cc34)cn2)cn1 [Pexidartinib (PLX3397)] | 1.53 °C | 8.75 °C | 5.17 °C | 1.46 °C | 0.74 °C | 0.8 °C | 8.9 °C | 0.41 °C | 0.14 °C | -0.31 °C |
| CN1CC(O)C2=C/C(=N/NC(N)=O)C(=O)C=C21 (stereo not given) [Carbazochrome] | -0.07 °C | 1.06 °C | -3.49 °C | -0.11 °C | 0.11 °C | 0.35 °C | 0.27 °C | 0.09 °C | 0.68 °C | 0.58 °C |
| Cc1ccc(-n2nc(C(C)(C)C)cc2NC(=O)NCc2cc(F)ccc2Oc2ccc3c(cnn3CCO)c2)cc1 [Pexmetinib (ARRY-614)] | 5.61 °C | 7.46 °C | -1.5 °C | 0.41 °C | 0.66 °C | 0.54 °C | 3.89 °C | 0.91 °C | 0.14 °C | -0.6 °C |
| CCOc1cc2ncc(C#N)c(Nc3ccc(F)c(Cl)c3)c2cc1NC(=O)/C=C/CN(C)C [Pelitinib (EKB-569)] | 0.32 °C | 2.2 °C | -1.87 °C | -0.33 °C | 0.56 °C | 0.2 °C | 2.16 °C | 0.39 °C | 0.65 °C | 0.56 °C |
| COc1cc(N2CCC(N(C)C)CC2)ccc1Nc1ncc(Cl)c(Nc2ccccc2P(C)(C)=O)n1 | 2.89 °C | 15 °C | 6.56 °C | 0.2 °C | 1.4 °C | 0.32 °C | 8.95 °C | 0.49 °C | 1.14 °C | 0.35 °C |
| CO[C@H]1C[C@@H]2CC[C@@H](C)[C@@](O)(O2)C(=O)C(=O)N2CCCC[C@H]2C(=O)O[C@H]([C@H](C)C[C@@H]2CC[C@@H](OCCO)[C@H](OC)C2)CC(=O)[C@H](C)/C=C(\C)[C@@H](O)[C@@H](OC)C(=O)[C@H](C)C[C@H](C)/C=C/C=C/C=C/1C [Everolimus (RAD001)] | -0.03 °C | -0.04 °C | 1.13 °C | 0.62 °C | 0.41 °C | 0.57 °C | 0.13 °C | 1.04 °C | 0.88 °C | -1.46 °C |
| CCc1ccc(/C=C2/SC(=S)NC2=O)cc1 | 0.22 °C | 2.65 °C | -3.64 °C | 1.2 °C | 0.82 °C | 1 °C | 0.48 °C | 1.04 °C | 1.65 °C | 0.27 °C |
| CCn1c(N)c(C(=O)NC)c(=O)c2ccc(C#CC(C)(O)COC)nc21 (stereo not given) | 0.45 °C | 5.21 °C | 3.79 °C | 0.37 °C | 0.73 °C | 0.13 °C | 0.51 °C | 0.3 °C | 1.2 °C | -0.09 °C |
